Screening data deposited in PubChem by National Center for Advancing Translational Sciences (NCATS).
Hits are enriched below; roughly 11% of the tested compounds scored in any of these assays.
Pf growth 48h – Primary qHTS for delayed death inhibitors of the malarial parasite plastid, 48 hour incubation; P. falciparum luciferase growth in erythrocytes, 48 h; Potency, µM (titrated, usually from 28.7 µM), without a hit: at the top dose activity change, negative = inhibition, usual class: inhibitors; hit rate 5.9% among 310,000
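Here the parasites carry a stable luciferase gene and grow inside erythrocytes in Albumax-based RPMI medium with compound for one erythrocytic cycle. Activity is scored as loss of luminescent signal.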
HCV inhibitor – qHTS Assay for Inhibitors of Hepatitis C Virus (HCV). Huh7.5.1 HCVcc-Cre infection, luciferase reporter, 44 h. Potency, µM (highest dose often 41.8 µM), inactives show at the highest dose activity change, negative = inhibition, actives largely listed as inhibitors. hit rate 3.4% among 340,000
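Antiviral activity was scored by luciferase reporter output from cells infected with HCVcc-Cre (~0.5 moi) in presence of compound, 44 h infection period, cells seeded 1,000/well 4 h prior.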
Pf growth 96h – Primary qHTS for delayed death inhibitors of the malarial parasite plastid, 96 hour incubation; hit rate 6.9% among 320,000; P. falciparum luciferase reporter growth, 96 h; AID 504834, 2011; Potency, µM (series often up to 28.7 µM), for inactives: at the top dose activity change, negative = inhibition, usual class: inhibitors
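Readout is luminescence from an integrated firefly luciferase in P. falciparum. Red cells, 2% hematocrit and 0.05% parasitemia final, were cultured with compound through two parasite generations (96 hours) at 37 C, 5% CO2.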
AMA1-RON2 inh – qHTS for Inhibitors of AMA1-RON; Towards Development of Antimalarial Drug Lead: Primary Screen; AlphaScreen AMA1-biotinylated RON2 peptide binding; Potency, µM (doses to about 58.2 µM), without a hit: at the top dose activity change, negative = inhibition, actives largely listed as inhibitors; hit rate 0.2% among 360,000;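 also: 0% = vehicle wells and -100% = peptide control; nearly all actives have a fitted effect of over 45% in size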
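AMA1 (3D7) with his tag at 25 nM final met compounds first, then biotinylated RON2 peptide at 25 nM; detection used donor plus acceptor beads, 10 µg/mL apiece, read by AlphaScreen after 30 min at room temperature.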
* marks the source's active call; other numbers are inactive results; ? = inconclusive; . = no result shown; [ ] = remark or other dose. Calls follow the shape of the dose curve; as a rule, active = well fitted curve in the direction sought with a large enough effect; inconclusive = small, poorly fitted or top-dose-only effect, or another doubt; inactive = no such curve, though single readings can be large; an effect the other way counts as inactive or inconclusive. Unless noted, % is scaled to controls: 0 for no effect and ±100 for the full control effect; potency is read from the fitted curve at half-maximal effect.

SMILES	Pf growth 48h	HCV inhibitor	Pf growth 96h	AMA1-RON2 inh
COc1cc(/C(O)=C(\C#N)c2nc3ccccc3[nH]2)cc(OC)c1OC	?	-4.3%	14.7µM*	70.4%
Cc1cccc(C(=O)NC(Oc2ccccc2)C(Cl)(Cl)Cl)c1 (stereo unspecified)	?	-1.7%	7.38µM*	2.0%
COc1ccccc1-c1cc(C(F)(F)F)nc(S(=O)(=O)CCCC(=O)Nc2cc(C)on2)n1	-9.0%	20.1%	1.85µM*	7.3%
CCN(CC)c1ccc(NC(=O)c2cnn(CC)c2)cc1	?	?	?	-19.2%
COc1ccccc1CCNC(C)CCc1ccc(O)cc1 (stereo unspecified)	-2.6%	3.6%	2.6%	5.9%
O=[N+]([O-])c1ccc(Cc2ccccn2)cc1	-2.7%	17.5%	?	-4.3%
COc1ccc(Nc2ncnc3c2cnn3Cc2ccc(C)cc2)cc1	-3.4%	11.2µM*	.	-10.7%
COC(=O)c1c(NC(=O)CC2SC(N)=NC2=O)sc(C)c1C (stereo unspecified)	6.6%	-4.4%	?	-6.9%
CCc1ccc(CN(C)C(=O)C2CCC(=O)N(CC3CCCCC3)C2)cc1 (stereo unspecified)	?	6.2%	13.1µM*	-13.4%
CCOc1ccc2nc(NC(=O)CSc3nnnn3C3CCCCC3)sc2c1	39.0%	-2.2%	4.15µM*	-21.4%
CCOC(=O)C1(CCOc2ccccc2)CCN(Cc2ccc(O)cc2)CC1	13.1µM*	?	0.5%	-3.7%
CC(C)(C)CC(=O)Nc1nn[nH]n1	2.8%	31.4%	3.0%	-5.1%
CN(CC(=O)Nc1ccccc1Cl)C(=O)COC(=O)c1cc([N+](=O)[O-])ccc1N1CCOCC1	-0.9%	?	0.0%	-14.7%
COC(=O)NC1CSCC1OC(=O)CN1C(=O)c2ccccc2C1=O (stereo unspecified)	13.6%	-2.5%	0.0%	-1.3%
O=C(N/N=C/c1ccc([N+](=O)[O-])o1)c1ccc2c(c1)OCO2	?	?	?	4.8%
O=C(CCNS(=O)(=O)c1ccccc1)N1CCN(C(c2ccccc2)c2ccccc2)CC1	?	.	5.86µM*	.
Oc1ccc2c(c1)OCC1(O)Cc3cc(O)c(O)cc3C21 (stereo unspecified)	.	25.1µM*	.	12.6µM*
Oc1c(Cl)cc(Cl)cc1C=Nc1ccc(N2CCOCC2)cc1	?	29.6%	?	-0.9%
CCOC(=O)c1cccc(C2=CC(=O)C[C@H](c3ccc(OC)c(OC)c3)C2)c1	10.4µM*	12.6µM*	?	-16.1%
CCC(=O)N1CCc2cc(S(=O)(=O)NCCC(=O)N3CCN(c4ccccc4)CC3)ccc21	?	2.8%	-1.0%	0.0%
COC(=O)c1ccccc1NC(=O)COC(=O)CO/N=C(\C)c1ccc2c(c1)OCO2	21.4%	0.5%	33.8%	-21.5%
OC(COc1ccccc1Cl)CN1CCN(CC(O)COc2ccccc2Cl)CC1 (stereo unspecified)	.	?	117.0%	-16.1%
COc1ccc(-c2ccnc3c(Br)c(C)nn23)cc1	?	?	38.6%	37.3%
C=CCn1c(C)cc(-c2csc(NC(=O)C3=COCCO3)n2)c1C	5.22µM*	-11.0%	?	7.7%
CCN(CC)CCn1c(=N)n(CC(O)COc2cccc(C)c2)c2ccccc21 (stereo unspecified)	?	6.31µM*	33.5%	-20.2%
SMILES	Pf growth 48h	HCV inhibitor	Pf growth 96h	AMA1-RON2 inh
COc1cccc(CNc2ccccc2O)c1OCc1ccccc1F	-29.3%	-6.3%	7.2%	?
NC(=O)c1nn2c(C(F)(F)F)cc(-c3ccccc3)nc2c1Br	9.4%	0.891µM*	?	4.5%
CC(Oc1ccc(F)cc1)C(=O)N(CCC1=CCCCC1)c1c(N)n(Cc2ccccc2)c(=O)[nH]c1=O (stereo unspecified)	?	?	9.28µM*	4.3%
COCCNC(=O)C1(C)CCCN(C(=O)c2cc(C)oc2C)C1 (stereo unspecified)	.	.	.	0.6%
COc1cccc(OC)c1C1=CC(=O)C[C@H](c2ccc3c(c2)OCO3)C1	?	?	?	-29.6%
C[N+]1(C)C2CCC1CC(OC(=O)c1c[nH]c3ccccc13)C2 (stereo unspecified)	?	-25.3%	6.01µM*	13.2%
CC(C)OCCCNC(=O)c1ccc2c(c1)NC(=O)c1ccccc1S2	3.7µM*	?	1.7%	7.9%
C/C=C/c1ccc(OCC(=O)OCc2csc(Nc3ccc(C)cc3)n2)c(OC)c1	?	6.0%	-72.9%	-24.2%
CNC(C)C(=O)NC(C(=O)NC(C)C(=O)Nc1cccc2ccccc12)C(C)C (stereo unspecified)	.	.	.	4.8%
Cc1cc2ccccc2n2c(SCC(=O)Nc3ccc(S(=O)(=O)N4CCC(C)CC4)cc3)nnc12	-5.2%	?	4.2%	1.1%
Cc1oc2ccc(OC(=O)N(C)C)cc2c1C(=O)OC(C)C	?	?	2.94µM*	3.9%
CC(C)C1C(=O)N(Cc2cn(CCC3OCCCO3)nn2)CCS(=O)(=O)N1Cc1ccc(-c2ccc(Cl)nc2)cc1 (stereo unspecified)	.	.	.	-1.3%
CCCCn1nnnc1C1(C)CCC(=O)N1Cc1ccc(OC)cc1 (stereo unspecified)	.	.	.	-4.5%
Cc1cc(C)c(Cn2ncn(-c3ccc(Br)cc3)c2=O)c(C)c1	-12.5%	?	-10.4%	-11.7%
CCOP(=O)(Nc1ccc2oc(=O)c3ccccc3c2c1)OCC	-9.9%	?	-24.0%	-7.9%
COc1ccc([N+](=O)[O-])cc1NC(=O)C(C)Sc1ccccc1 (stereo unspecified)	?	?	?	2.4%
O=c1c(Oc2ccccc2)coc2cc(O)cc(O)c12	.	-8.8%	.	-9.6%
CCOP(=O)(OCC)C(NC(=O)c1cccs1)c1ccccc1 (stereo unspecified)	0.9%	-13.6%	9.7%	0.0%
COc1c(N2CCN(C(=S)NC3CC4CCC3C4)C(C)C2)c(F)cc2c(=O)c(C(=O)O)cn(C3CC3)c12 (stereo unspecified)	?	?	?	1.1%
COC(=O)C1=C(NC(=O)c2cccc(OC)c2)CCS1	20.3%	-14.0%	4.15µM*	11.5%
O=[N+]([O-])c1ccc(/C=N/NC(=S)Nc2ccc(Cl)cc2Cl)s1	13.1µM*	?	3.29µM*	53.7%
C=CC[C@]12CCc3sccc3C1N(c1ccc(C(=O)OCC)cc1)C2=O (stereo partly specified)	10.4µM*	?	?	-0.1%
COC(=O)[C@]1(CC(C)C)N[C@H](c2ccc(-c3ccc(Cl)c(Cl)c3)cc2)[C@@H]2C(=O)N(C)C(=O)[C@@H]21	7.38µM*	4.3%	4.65µM*	-12.2%
O=c1c2ccccc2sn1-c1ccc(F)cc1	10.4µM*	?	?	4.3%
Oc1ccc(Br)cc1CNc1ccccn1	?	-13.5%	6.57µM*	1.0%
CC(C)(Oc1ccc(Cl)cc1)C(=O)Nc1cccnc1	1.6%	-0.1%	?	2.2%
O=C(NC(=S)N1CCCCCC1)c1ccccc1	?	14.4%	14.4%	95.2%
